Source: the supplement of paper PMC10037445
Whole data set: some 2,900 compounds, median “NF-kB SEAP reporter activity, fold change vs agonist alone” near 0.99, cut for the highest 2% near 2.6. The list comes from a sample in which the highest values are over-represented; it also holds similar structures and randomly drawn compounds.

Legend:
[1] = test system: RAW-Dual; test: NF-kB SEAP reporter activity, fold change vs agonist alone; higher = enhanced NF-kB activity; conditions: library stock concentration (final ~1000-fold dilution): 10 mM, cytotoxicity flag (confluency mask): not cytotoxic
How it was run: (§1)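 Library stock was pin-tooled at 50 nL into 384-well plates of RAW-Dual macrophages (50,000 cells/well, DMEM), followed 1 h later by a PRR agonist, and the cells were kept at 37 °C, 5% CO2. Supernatant collected after 20 hours was read for IRF by QuantiLuc luminescence and for NF-κB by QuantiBlue absorbance at 620 nm. Reporter activity is fold change over agonist-alone wells, and a well counted as cytotoxic when its IncuCyte confluency was below 70% of agonist controls in both mask sets.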

[2] = test system: RAW-Dual; test: NF-kB SEAP reporter activity, fold change vs agonist alone; cytotoxicity flag (confluency mask): not cytotoxic; higher = enhanced NF-kB activity
How it was run: as §1

[3] = agonist: ODN 1826 (TLR9) 0.5 ug/mL
[4] = agonist: Pam2CSK4 (TLR2/6) 0.1 ug/mL
[5] = agonist: Pam3CSK4 (TLR2/1) 0.1 ug/mL

Cc1[nH]nc(C(F)(F)F)c1Cc1sc2c(c1C(=O)N1CC(C)(O)CO1)c(=O)n(C)c(=O)n2C(C)C (configuration not stated)
NF-kB SEAP reporter activity ([1]; agonist: Imiquimod (TLR7) […]): 1.11
NF-kB SEAP reporter activity ([1]; agonist: MPLA (TLR4) […]): 1.25

Cc1cc(N=Nc2ccc3c(c2)CCC(=O)N3)c(N)cc1O
NF-kB SEAP reporter activity ([1]; agonist: Imiquimod (TLR7) […]): 1.35
NF-kB SEAP reporter activity ([1]; agonist: MPLA (TLR4) […]): 1.77

O=C(c1ccccc1)C(O)O
NF-kB SEAP reporter activity ([1]; agonist: MPLA (TLR4) […]): 1.19

CC(=O)N1CCC(Nc2cc(C(=O)NCC(O)CN3CCc4ccccc4C3)ncn2)CC1 (configuration not stated) (library stock concentration (final ~1000-fold dilution): 10 mM)
NF-kB SEAP reporter activity ([2]; agonist: LPS (TLR4) 0.1 ug/mL): 1.08
NF-kB SEAP reporter activity [2, 3]: 0.948
NF-kB SEAP reporter activity [2, 4]: 1.13
NF-kB SEAP reporter activity [2, 5]: 1.17

CC1c2cccc(O)c2C(=O)C2=C(O)C3(O)C(=O)C(C(N)=O)=C(O)C(N(C)C)C3C(O)C21 (configuration not stated) (library stock concentration (final ~1000-fold dilution): 10 mM)
NF-kB SEAP reporter activity ([2]; agonist: LPS (TLR4) 0.1 ug/mL): 1.81
NF-kB SEAP reporter activity [2, 3]: 0.966
NF-kB SEAP reporter activity [2, 4]: 0.896
NF-kB SEAP reporter activity [2, 5]: 0.885

CC(=O)N1CCC(Nc2cc(C(=O)NCC(O)CN3CCc4ccccc4C3)ncn2)CC1 (configuration not stated)
NF-kB SEAP reporter activity ([1]; agonist: Imiquimod (TLR7) […]): 0.92
NF-kB SEAP reporter activity ([1]; agonist: MPLA (TLR4) […]): 1.03

Cc1cc(C)nc(NC(=S)N2CCN(Cc3ccc(C(F)(F)F)cc3)CC2)c1 (library stock concentration (final ~1000-fold dilution): 10 mM)
NF-kB SEAP reporter activity ([2]; agonist: LPS (TLR4) 0.1 ug/mL): 0.783
NF-kB SEAP reporter activity [2, 3]: 0.834
NF-kB SEAP reporter activity [2, 4]: 0.805
NF-kB SEAP reporter activity [2, 5]: 0.809

Cc1cc(N=Nc2ccc(S(=O)(=O)Nc3ccccn3)cc2)c(N)cc1O
NF-kB SEAP reporter activity ([1]; agonist: Imiquimod (TLR7) […]): 1.38
NF-kB SEAP reporter activity ([1]; agonist: MPLA (TLR4) […]): 2.48

O=C(O)C1=C/C(=N\Nc2ccc(S(=O)(=O)Nc3ccccn3)cc2)C=CC1=O (library stock concentration (final ~1000-fold dilution): 10 mM)
NF-kB SEAP reporter activity ([2]; agonist: LPS (TLR4) 0.1 ug/mL): 1.65
NF-kB SEAP reporter activity [2, 3]: 1.26
NF-kB SEAP reporter activity [2, 4]: 0.969
NF-kB SEAP reporter activity [2, 5]: 0.851

Cc1cc(N=Nc2ccc3c(c2)CCC(=O)N3)c(N)cc1O (library stock concentration (final ~1000-fold dilution): 10 mM)
NF-kB SEAP reporter activity ([2]; agonist: LPS (TLR4) 0.1 ug/mL): 1.42
NF-kB SEAP reporter activity [2, 3]: 1.33
NF-kB SEAP reporter activity [2, 4]: 0.692
NF-kB SEAP reporter activity [2, 5]: 1.22

Cc1cc(C)nc(NC(=S)N2CCN(Cc3ccc(C(F)(F)F)cc3)CC2)c1
NF-kB SEAP reporter activity ([1]; agonist: Imiquimod (TLR7) […]): 0.758
NF-kB SEAP reporter activity ([1]; agonist: MPLA (TLR4) […]): 0.954

Cc1[nH]nc(C(F)(F)F)c1Cc1sc2c(c1C(=O)N1CC(C)(O)CO1)c(=O)n(C)c(=O)n2C(C)C (configuration not stated) (library stock concentration (final ~1000-fold dilution): 10 mM)
NF-kB SEAP reporter activity ([2]; agonist: LPS (TLR4) 0.1 ug/mL): 1.81
NF-kB SEAP reporter activity [2, 3]: 1.27
NF-kB SEAP reporter activity [2, 4]: 0.918
NF-kB SEAP reporter activity [2, 5]: 1.06

Cc1cc(N=Nc2ccc(S(=O)(=O)Nc3ccccn3)cc2)c(N)cc1O (library stock concentration (final ~1000-fold dilution): 10 mM)
NF-kB SEAP reporter activity ([2]; agonist: LPS (TLR4) 0.1 ug/mL): 3.77
NF-kB SEAP reporter activity [2, 3]: 2.32
NF-kB SEAP reporter activity [2, 4]: 0.966
NF-kB SEAP reporter activity [2, 5]: 2.13

CCC(=O)OC1CC(=O)OC(C)C/C=C/C=C/C(O)C(C)CC(CC=O)C(OC2OC(C)C(OC3CC(C)(O)C(OC(=O)CC)C(C)O3)C(N(C)C)C2O)C1OC (configuration not stated)
NF-kB SEAP reporter activity ([1]; agonist: Imiquimod (TLR7) […]): 0.961
NF-kB SEAP reporter activity ([1]; agonist: MPLA (TLR4) […]): 1.07

O=C(O)C1=C/C(=N\Nc2ccc(S(=O)(=O)Nc3ccccn3)cc2)C=CC1=O
NF-kB SEAP reporter activity ([1]; agonist: Imiquimod (TLR7) […]): 1.07
NF-kB SEAP reporter activity ([1]; agonist: MPLA (TLR4) […]): 1.31

CC1c2cccc(O)c2C(=O)C2=C(O)C3(O)C(=O)C(C(N)=O)=C(O)C(N(C)C)C3C(O)C21 (configuration not stated)
NF-kB SEAP reporter activity ([1]; agonist: MPLA (TLR4) […]): 1.13

O=C(c1ccccc1)C(O)O (library stock concentration (final ~1000-fold dilution): 10 mM)
NF-kB SEAP reporter activity ([2]; agonist: LPS (TLR4) 0.1 ug/mL): 1.12
NF-kB SEAP reporter activity [2, 3]: 1.04
NF-kB SEAP reporter activity [2, 4]: 1.14
NF-kB SEAP reporter activity [2, 5]: 1.07

CCC(=O)OC1CC(=O)OC(C)C/C=C/C=C/C(O)C(C)CC(CC=O)C(OC2OC(C)C(OC3CC(C)(O)C(OC(=O)CC)C(C)O3)C(N(C)C)C2O)C1OC (configuration not stated) (library stock concentration (final ~1000-fold dilution): 10 mM)
NF-kB SEAP reporter activity ([2]; agonist: LPS (TLR4) 0.1 ug/mL): 0.93
NF-kB SEAP reporter activity [2, 3]: 1.02
NF-kB SEAP reporter activity [2, 4]: 1.06
NF-kB SEAP reporter activity [2, 5]: 1.21
